Measured values from PubChem BioAssay AID485344 (National Center for Advancing Translational Sciences (NCATS), 2010).
Out of some 340,000 compounds screened, about 6,900 (2%) were called active. The list comes from a sample in which actives are over-represented; it also holds similar structures and randomly drawn compounds. A number with no mark means an inactive call. Cut-off read from the data, not from the text of the source: active = inhibition above about 30%; inactive = below that, where a call was filed.

The compounds below were run against D(2) dopamine receptor (Homo sapiens) (UniProt P14416) (assay: HTS Assay for Allosteric Antagonists of the Human D2 Dopamine Receptor: Primary Screen for Antagonists). Details: HEK293 TREx D2 cells, calcium flux, dopamine EC80; at 10 µM; active compounds read high.
D(2) dopamine receptor (Homo sapiens), sequence (P14416 whole entry, looked up): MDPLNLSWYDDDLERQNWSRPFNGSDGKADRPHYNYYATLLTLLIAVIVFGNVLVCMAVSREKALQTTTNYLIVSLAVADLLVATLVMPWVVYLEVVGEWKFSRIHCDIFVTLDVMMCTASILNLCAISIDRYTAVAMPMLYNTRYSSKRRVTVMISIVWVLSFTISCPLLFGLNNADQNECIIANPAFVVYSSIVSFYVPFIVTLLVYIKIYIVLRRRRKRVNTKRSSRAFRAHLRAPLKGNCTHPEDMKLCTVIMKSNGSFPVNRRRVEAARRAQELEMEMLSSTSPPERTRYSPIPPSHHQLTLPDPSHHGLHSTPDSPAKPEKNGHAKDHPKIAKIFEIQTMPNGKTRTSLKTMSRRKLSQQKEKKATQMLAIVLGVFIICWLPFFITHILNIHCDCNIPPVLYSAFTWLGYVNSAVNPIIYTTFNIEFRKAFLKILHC
In short: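 Read-out: kinetic calcium fluorescence (1 cycle/s) in inducible HEK293 T-REx D2 cells after an EC80 dopamine addition that followed 180 s compound preincubation. Loss of the dopamine response indicates antagonism.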
Note: 0% is about no effect.

SMILES | inhibition
CCOc1ncccc1C(=O)Nc1ccc(S(=O)(=O)Nc2nc(C)cc(C)n2)cc1 | -33.5%
COc1ccc(NC(=O)CN(C)C(=O)c2cc(C3CC3)nn2-c2ccccc2)cc1 | 39.5% (active)
Cc1ccccc1NC(=O)Cc1nc(COC(=O)c2ccc(C(F)(F)F)cc2)cs1 | 2.02%
Cc1cc(C(=O)NC2CC(C)(C)Cc3c2cnn3-c2ccccc2)n[nH]1 (stereo not drawn) | -16%
O=C(CN1CCN(c2ccc(F)cc2)CC1)Nc1ccccc1 | -19.8%
CCOC(=O)N1CCN(C(=O)C2CCN(S(=O)(=O)c3cc(Cl)ccc3OCC)CC2)CC1 | -9.59%
Cc1cccc(-c2ncc(CN3CCC(CO)(CCCc4ccccc4)CC3)cn2)c1 | 6.88%
Cc1nn(Cc2ccccc2)c(C)c1C(=O)NCCCN1CCCC1=O | 0.482%
Cc1cc(NC(=O)CCC2COc3ccccc3O2)no1 (stereo not drawn) | 16.6%
CC1CN(C(=O)CCC(=O)NCc2cccnc2)c2ccccc2O1 (stereo not drawn) | 35.5% (active)
O=C(Nc1ccncc1)c1ccc([N+](=O)[O-])cc1Cl | 0.87%
CC(C)Cn1c(N2CCN(C(=O)/C=C/c3ccccc3)CC2)nc2ccccc21 | -10.5%
CCC[C@H]1CCCC/C=C\CCCC(=O)OCCN1C(=O)OC(C)(C)C | -5.66%
CCc1ccc(Nc2n[n+](-c3ccccc3)c(-c3cccc(Cl)c3Cl)s2)cc1 | 6.13%
O=C(c1ccc(Cl)cc1)c1ccc(OCC(O)CN2CCCCC2)cc1 (stereo not drawn) | 11.7%
CN1CCN(c2ccc(NC(=O)c3cc(Cl)c4c(c3)OCCO4)cc2)CC1 | -8.36%
COCCNCCOCCOc1cccc(OC)c1 | -3.27%
COc1ccc(-c2nc(N)ncc2-c2ccc(Cl)cc2)c(O)c1 | -27.1%
CCCCC/C=C/C1=CC(=O)C[C@H](c2ccc(Cl)cc2)C1 | 3.21%
Cc1nnc(SC(C)C(=O)Nc2ccc(S(=O)(=O)NC3CCCCC3)cc2)s1 (stereo not drawn) | 61.3% (active)
Cc1ccc(OCCCC(=O)Nc2ccc3c(c2)OCCO3)cc1 | -2.09%
COc1ccc(-c2nn(-c3ccccc3)cc2C(=O)Nc2nc(CC(C)=O)ns2)cc1 | 13.1%

SMILES | inhibition
Cc1cc(C)n(-c2nnc(C)n2NC(=O)c2cccc(Cl)c2)n1 | 46.8% (active)
COc1ccc(NC(=O)C(=O)NCC(c2ccco2)N2CCc3ccccc3C2)cc1 (stereo not drawn) | -3.07%
CCCCCCn1c(CN2CCCC(C)C2)nc2c1c(=O)n(C)c(=O)n2C (stereo not drawn) | 2.89%
Cc1ccc(NC(=S)NC(=O)/C=C/c2ccc(Cl)cc2)cc1 | -2.32%
COc1ccc(S(=O)(=O)N2CCOCC2)cc1NC(=O)CSc1cc(C)ccc1C | -16%
O=C(c1ccc(Cl)c(S(=O)(=O)N2CCCCCC2)c1)N1CCN(c2ccc(O)cc2)CC1 | 4.16%
COc1ccc(C(=O)OCC(=O)Nc2cccc(C(C)=O)c2)cc1OC | 113% (active)
O=C(c1ccco1)N1CCN(Cc2cccc(C(F)(F)F)c2)CC1 | 77.1% (active)
Cc1ccc2nc(NC(=O)C3CSC4(C)CCC(=O)N34)sc2c1 (stereo not drawn) | -20%
COc1ccccc1C(CNC(=O)c1cccc(S(=O)(=O)Nc2ccc(F)cc2)c1)N(C)C (stereo not drawn) | -19.6%
O=c1nc2s/c(=C\c3ccco3)c(=O)n2nc1Cc1ccccc1 | -1.5%
O=C(NCC(c1cccs1)N1CCOCC1)c1cc(Cl)ccc1[N+](=O)[O-] (stereo not drawn) | 11.5%
CCCn1nnnc1NCc1ccc(OC)cc1 | -21.1%
O=C(Nc1ccccc1)N1CCN(Cc2ccccc2)CC1 | 13.1%
CCC(C(=O)N1CCN(S(=O)(=O)c2sc(C(=O)O)c(C)c2C(=O)O)CC1)c1ccccc1 (stereo not drawn) | 14.8%
Cc1ccc(-c2csc(NC(=O)C3=COCCO3)n2)cc1C | 1.39%
O=C(NCC1COc2ccccc2O1)C1(c2ccccc2)CCCC1 (stereo not drawn) | 2.24%
CC(C)CN(C(=O)c1ccc2c(c1)OCO2)C1CCS(=O)(=O)C1 (stereo not drawn) | -6.59%
CCN1CCCC1CNc1ncnc2c1[nH]c1ccc(F)cc12 (stereo not drawn) | 39.5% (active)
CCN(C(=O)COC(=O)c1c(C)nn(-c2ccccc2)c1Cl)c1c(N)n(Cc2ccccc2)c(=O)[nH]c1=O | -3.1%
CCN(CC(=O)Nc1cc(Cl)ccc1C)C(=O)CSCc1ccccc1 | 6.06%
CCCc1ccc(C(=O)COC(=O)CN2C(=O)NC3(CCCCC3C)C2=O)cc1 (stereo not drawn) | -19.2%

SMILES | inhibition
C[C@H]1[C@H]2c3nc4ccccc4n3C[C@H]1ON2C1CCCCC1 | 31% (active)
O=C(c1ccc(Br)o1)N1CCN(CCOc2ccccc2)CC1 | 86.3% (active)
Nc1ccc(C(=O)N2CCN(S(=O)(=O)c3ccc(Cl)cc3)CC2)cc1[N+](=O)[O-] | 1.49%
CC1CCN(C(=O)COC(=O)c2cc(=O)[nH]c3ccccc23)CC1 | -0.452%
CCOC(=O)C1CCN(C(=O)c2cccc(S(=O)(=O)N(CC)c3ccccc3)c2)CC1 | 14.5%
O=C(CN1CCN(c2ccc(Cl)cc2)CC1)c1ccccc1 | 22.1%
CCC1(CC)NC(=O)N(CC(=O)OCC(=O)c2cc(C)c(C)cc2C)C1=O | -22.9%
COc1cc(C(c2c(NC(=O)c3ccco3)sc(C)c2C)N2CCOCC2)cc(OC)c1OC (stereo not drawn) | -0.625%
Cc1csc2nc(COC(=O)c3cccc(N(C)C)c3)cc(=O)n12 | -21.3%
COc1ccccc1N1CCN(C(=O)C2Cc3ccccc3CN2C(=O)c2ccco2)CC1 (stereo not drawn) | -23.2%
Cc1cc(C(=O)N/N=C\C(Br)=C\c2ccccc2)c(C)o1 | 1.9%
COc1cc(C(=O)Nc2ncccc2C)ccc1OCC(=O)N1CCOCC1 | -21.1%
COc1ccc(F)c(-c2nc(CN3CCC(c4ccccc4)CC3)c(C)o2)c1 | 93.5% (active)
Cc1ccc(C(=O)OCC(=O)N2CC(C)CC(C)C2)cc1S(=O)(=O)N1CCCCC1 (stereo not drawn) | 19.3%
O=C(CNS(=O)(=O)c1ccc2c(c1)OCCCO2)N1CCN(c2ccc(F)cc2)CC1 | -12.5%
O=C(CN1CCN(S(=O)(=O)c2ccc(Cl)s2)CC1)N1CCCCC1 | -11.9%
CCCCN(C)c1ccc([N+](=O)[O-])cc1 | -0.645%
CC1(C)O[C@@H]2[C@H](O1)[C@@H](COS(=O)(=O)O)O[C@H]2n1cnc2c(=O)[nH]cnc21 | 10.8%
Cc1ccc(NC(=O)CCC(=O)N2CCC(c3ccccc3)=N2)cc1S(=O)(=O)N1CCCCC1 | -6.66%
CCCCSc1nc2ccccc2[nH]1 | 22.4%
COc1cccc(C(=O)NCCS(=O)(=O)NCC2CCCO2)c1 (stereo not drawn) | 8.23%
CCOc1ccc(NC(=O)CN(C)C(=O)Cn2c(=O)cnc3ccccc32)cc1OCC | 6.33%

SMILES | inhibition
CC(C)(C)OC(=O)N1CCC(NC(=O)c2[nH]cnc2C(=O)N[C@@H](Cc2ccccc2)C(=O)OCc2ccccc2)CC1 | 20.4%
Cc1nn(CC(=O)N2CCCCC2)c(=O)c2nn(-c3ccccc3)c(C)c12 | 20.3%
COc1cccc(N2CCN(CC(=O)Nc3ccnn3C3CCCC3)CC2)c1 | 19.5%
COc1ccccc1OC(C)C(=O)Nc1ccc(S(=O)(=O)Nc2nccs2)cc1 (stereo not drawn) | -2.37%
CCCc1[nH]nc2c1C(c1ccc(OC)c(Cn3nc(C)c(Br)c3C)c1)C(C#N)=C(N)O2 (stereo not drawn) | -23.9%
O=C(c1cn(-c2ccccc2)nc1-c1cccnc1)N1CCN(S(=O)(=O)c2ccccc2F)CC1 | 17.6%
Clc1ccc(CN2CCCCCC2)cc1Cl | 26.4%
Clc1cccc(Cl)c1OCCOCCNCc1ccccc1 | 53% (active)
O=C(CSc1nc(C2CC2)nc2ccccc12)Nc1ccc2c(c1)OCCO2 | 4.27%
CN(CC(=O)NCCc1ccc(F)cc1)CC(=O)Nc1ccc(F)c(F)c1F | -4.31%
COc1ccc(C2=NN(C(=O)CSc3nc(=O)n4ccc(C)cc4n3)C(c3ccc(C)cc3)C2)cc1 (stereo not drawn) | -6.53%
CC(C)C(=O)NCc1cc(-c2ccc(Cl)cc2)no1 | 41.7% (active)
Cc1nc2ccccc2c(=O)n1NC(=O)c1ccc(Cl)c([N+](=O)[O-])c1 | 11.3%
COc1ccc2oc(C(=O)OCC(=O)N(CC(C)C)c3c(N)n(Cc4ccccc4)c(=O)[nH]c3=O)c(C)c2c1 | -27.2%
CCOC(=O)c1c(Cc2ccc(Cl)cc2)c[nH]c1C | -4.64%
Cc1ccc(NC(=S)N(CCN2CCCCC2)Cc2ccco2)cc1C | 50.8% (active)
COC(=O)c1ccc(CSc2ccccc2C)o1 | 34.1% (active)
CCCCN(CC(=O)NC(C)(C)C)C(=O)C(=O)Nc1ccc2c(c1)OCCO2 | 64.1% (active)
CC(=O)Nc1ccc(S(=O)(=O)N(CCc2ccccc2)CC(=O)N/N=C/c2ccc(C(=O)O)cc2)cc1 | 10.8%
CCCn1nc(C(=O)Nc2ccc3nc(C)sc3c2)c2ccccc2c1=O | 31% (active)
COC(=O)c1ccc(CN2CCC(CO)(Cc3ccc(OC)cc3)CC2)cc1 | 63.2% (active)
COc1cccc(-c2cc(C(=O)N3CCN(c4ccccc4OC)CC3)no2)c1 | 3.44%
